This note sets out measurements from PubChem BioAssay (NCATS).

Each structure is given as a SMILES string. Records with an inconclusive call do not appear. Active and inactive are the calls of the source. Unless noted, calls follow the shape of the dose curve; as a rule, active = well fitted curve in either direction with a large enough effect (not every such curve was filed as active); inconclusive = small, poorly fitted or top-dose-only effect, or another doubt; inactive = flat fitted curve, though single readings scatter.

Test [1] deals with Lysosomal acid glucosylceramidase (Homo sapiens) (UniProt P04062). The test is described as follows: Glucocerebrosidase-p2 (AID 348; in the data active = potency below about 10 µM; also: potency is read from the fitted curve at half-maximal effect). Particulars: purified GBA, blue fluorogenic substrate, 40 min. The method, boiled down: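 Normal human glucocerebrosidase (0.2 nM) with blue fluorogenic substrate (80 uM final) in citrate/phosphate pH 5.9 with 10mM sodium taurocholate, 0.01% tween-20; 40 min RT, NaOH/glycine stop; fluorescence Ex 365/Em 440; AC50 from a titration from 0.6 nM upwards.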
Lysosomal acid glucosylceramidase (Homo sapiens), sequence (P04062 whole entry, looked up): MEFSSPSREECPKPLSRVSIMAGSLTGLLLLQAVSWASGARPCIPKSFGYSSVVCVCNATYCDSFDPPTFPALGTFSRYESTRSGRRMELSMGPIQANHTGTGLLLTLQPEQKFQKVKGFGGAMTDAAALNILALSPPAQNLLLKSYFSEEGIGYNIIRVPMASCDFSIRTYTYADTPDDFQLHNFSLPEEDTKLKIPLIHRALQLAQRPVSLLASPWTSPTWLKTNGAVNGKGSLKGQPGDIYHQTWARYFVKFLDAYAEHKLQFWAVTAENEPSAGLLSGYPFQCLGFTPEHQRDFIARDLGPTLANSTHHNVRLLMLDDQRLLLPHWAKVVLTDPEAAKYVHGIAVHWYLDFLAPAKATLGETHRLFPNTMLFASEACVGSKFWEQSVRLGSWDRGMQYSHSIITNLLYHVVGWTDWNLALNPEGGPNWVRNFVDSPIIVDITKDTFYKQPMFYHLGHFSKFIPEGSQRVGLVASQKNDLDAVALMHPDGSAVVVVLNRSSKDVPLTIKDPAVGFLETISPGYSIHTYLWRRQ

The nature of test [2]: AP1 Signaling Pathway (AID 357).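 Also: ME-180 reporter cells stimulated with EGF at its EC50 level; % is scaled to controls: 0 for no effect and ±100 for the full control effect.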 To be noted: ME-180 AP-1-bla reporter, EGF-induced, beta-lactamase ratio, 5 h; at 7.69 µM (top of the series) unless noted. Summed up:
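Titration-series screen for positive or negative modulators of EC50 EGF-induced signaling in ME-180 cells carrying an AP-1-driven beta-lactamase reporter. After 5 hours at 37 degrees Celsius, CCF4 460nm/530nm emission ratio gave %Activity; AC50 values derived.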

The target in test [3] is Cytochrome P450 1A2 (Homo sapiens) (UniProt P05177). The test is described as follows: p450-cyp1a2 (AID 410; calls by dose curve; also: potency is read from the fitted curve at half-maximal effect). To be noted: recombinant CYP1A2, luciferin-ME demethylation, luminescence; series mostly up to 57 µM. The method, boiled down: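 O-Demethylation of luciferin 6' methyl ether by human CYP1A2 is monitored as luciferase luminescence. Substrate sits at Km (100uM); enzyme is 20nM. Values are scaled to 57 uM furafylline as maximal inhibition.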
Cytochrome P450 1A2 (Homo sapiens), sequence (P05177 whole entry, looked up): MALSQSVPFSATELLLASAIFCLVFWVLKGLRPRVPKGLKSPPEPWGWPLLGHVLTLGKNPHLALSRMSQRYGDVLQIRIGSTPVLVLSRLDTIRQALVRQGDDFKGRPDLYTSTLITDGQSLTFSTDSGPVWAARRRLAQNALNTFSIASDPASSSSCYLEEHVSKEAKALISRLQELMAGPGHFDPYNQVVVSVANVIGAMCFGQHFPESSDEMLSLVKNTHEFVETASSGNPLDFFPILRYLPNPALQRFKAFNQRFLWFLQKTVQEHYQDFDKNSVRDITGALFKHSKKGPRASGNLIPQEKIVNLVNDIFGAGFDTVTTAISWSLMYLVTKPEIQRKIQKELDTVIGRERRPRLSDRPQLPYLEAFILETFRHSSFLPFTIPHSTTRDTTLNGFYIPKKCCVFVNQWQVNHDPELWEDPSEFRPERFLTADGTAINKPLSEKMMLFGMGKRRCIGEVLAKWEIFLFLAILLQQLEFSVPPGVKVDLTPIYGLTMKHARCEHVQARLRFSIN

The nature of test [4]: NFAT Signaling Pathway (AID 444).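 Also: carbachol stimulus at about its EC50 of 1 µM final; % is scaled to controls: 0 for no effect and ±100 for the full control effect.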 Particulars: Jurkat NFAT-bla M1, carbachol, beta-lactamase ratio, 5 h; at 7.69 µM (top of the series) unless noted. Summed up: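 Jurkat cells with NFAT-driven β-lactamase reporter and co-expressed M1 receptor, stimulated with carbachol (final 1 uM, ~EC50), compound titration, 5 h at 37 °C. CCF4 loaded 1 h at RT; 460/530 nm ratio gave %activity and AC50.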

The nature of test [5]: Stat Signaling Pathway (AID 446).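 Also: ME-180 cervical cancer cells given 40 pM IL-6 alongside compound; SIE-controlled beta-lactamase reporter measured as 460/530 nm FRET emission ratio; % is scaled to controls: 0 for no effect and ±100 for the full control effect.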 Particulars: ME-180 (cervical carcinoma) SIE beta-lactamase reporter, IL-6 stimulated, 5 h; at 7.69 µM (top of the series) unless noted. Summed up:
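Compound effects on IL-6-induced STAT reporter activity were measured in ME-180 cells. After overnight culture, cells were co-treated with 40 pM IL-6 for 5 hrs before beta-lactamase substrate loading at room temperature.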

In test [6] the target is Glucocorticoid receptor (Homo sapiens) (UniProt P04150). Kind of test: GR-GFP Redistribution (AID 450;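 active = compounds whose dose series gives a full or clear partial fitted curve of increased nuclear translocation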; also: potency is read from the fitted curve at half-maximal effect). Particulars: U2OS GR-GFP nuclear translocation, laser cytometry, 2 h.
Glucocorticoid receptor (Homo sapiens), sequence (P04150 whole entry, looked up, the tested form may be a part): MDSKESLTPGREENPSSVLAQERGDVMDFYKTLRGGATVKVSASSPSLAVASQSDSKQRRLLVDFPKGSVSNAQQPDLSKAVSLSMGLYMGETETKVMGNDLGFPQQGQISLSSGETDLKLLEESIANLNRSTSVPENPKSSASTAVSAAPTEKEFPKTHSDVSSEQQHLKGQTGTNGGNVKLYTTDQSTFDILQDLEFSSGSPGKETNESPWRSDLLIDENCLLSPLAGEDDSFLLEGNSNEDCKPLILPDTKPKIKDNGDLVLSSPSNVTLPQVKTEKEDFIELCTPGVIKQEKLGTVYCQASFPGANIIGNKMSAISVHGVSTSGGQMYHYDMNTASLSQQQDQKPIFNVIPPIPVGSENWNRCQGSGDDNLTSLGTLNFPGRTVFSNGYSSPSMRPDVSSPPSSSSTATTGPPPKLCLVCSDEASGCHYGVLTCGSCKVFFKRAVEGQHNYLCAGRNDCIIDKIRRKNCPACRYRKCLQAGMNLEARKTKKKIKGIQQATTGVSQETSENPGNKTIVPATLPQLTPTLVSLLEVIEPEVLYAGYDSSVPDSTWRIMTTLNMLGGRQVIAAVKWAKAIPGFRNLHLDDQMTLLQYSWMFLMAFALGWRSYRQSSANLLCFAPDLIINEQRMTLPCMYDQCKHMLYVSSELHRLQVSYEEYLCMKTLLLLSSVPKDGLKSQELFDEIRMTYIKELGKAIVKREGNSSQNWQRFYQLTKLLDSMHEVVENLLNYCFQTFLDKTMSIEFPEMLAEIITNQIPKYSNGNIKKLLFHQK
For test [7] the target is unchanged. Kind of test: GR-EFC Redistribution (AID 451; calls by dose curve; also: potency is read from the fitted curve at half-maximal effect). To be noted: CHO-K1 GR-EFC translocation, beta-gal luminescence, 2 h. Summed up: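 CHO-K1 cells expressing nuclear EA and GR-ED fragments of b-gal; compounds titrated up to 46 uM final, 2 h at 37 C. GR nuclear translocation read as complemented b-gal luminescence after 1 h RT detection.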
In test [8] the target is Mitogen-activated protein kinase 10 (Mus musculus) (UniProt Q61831). Kind of test: JNK3 AlphaScreen Assay (AID 530).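 Also: kinase came from lysate of stimulated human HepG2 cells; signal reports phosphorylation of biotinylated GST-cJun 1-79 at Ser73 with 10 µM ATP; % is scaled to controls: 0 for no effect and ±100 for the full control effect.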 Particulars: JNK3 lysate, c-Jun phosphorylation; series mostly up to 57.1 µM. Summed up:
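Activity was read by AlphaScreen after JNK3-containing HepG2 lysate (cytokine pre-activated) phosphorylated biotinylated GST-cJun with 10 uM ATP at room temperature. Phospho-Ser73 cJun antibody with Protein-A acceptor beads provided detection.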

Test [9] deals with 3',5'-cyclic-AMP phosphodiesterase 4B (Homo sapiens) (UniProt Q07343). The test is described as follows: qHTS Assay for Inhibitors of PDE-IV (AID 607; active = well fitted activation curve with a large enough effect in the main read-out, with a control signal flat, not every such curve was filed as active; also: % of control where 0% means no effect). To be noted: HEK293 ACTOne CNG channel cells, membrane potential fluorescence; series mostly up to 22.9 µM. Summed up:
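ACTOne HEK293 cells carry a modified cAMP-gated CNG channel and express endogenous PDE4; plated 1000 cells/well, compounds up to 22.9 uM final. Membrane-potential dye fluorescence (ex 535/em 590) was read; parental cells received 10 uM forskolin + 100 uM RO 20-1724.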
On the technique in general: qHTS replaces the single test concentration by a dilution series.

Test [10] deals with Cytochrome P450 3A4 (Homo sapiens) (UniProt P08684). The test is described as follows: qHTS Assay for Activators of Cytochrome P450 3A4 (AID 885; active = well fitted curve in the direction sought with a large enough effect; an effect the other way counts as inactive or inconclusive; also: nearly all actives have a fitted effect of over 65% in size). To be noted: recombinant CYP3A4, Luciferin-PPXE luminescence, 60 min; series mostly up to 57.1 µM. The method, boiled down: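 CYP3A4 activity: Luciferin-PPXE O-dealkylation, 25uM substrate, 200mM KPO4, RT throughout. Read-out is luciferase luminescence; higher values reflect activation.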
Cytochrome P450 3A4 (Homo sapiens), sequence (P08684 whole entry, looked up): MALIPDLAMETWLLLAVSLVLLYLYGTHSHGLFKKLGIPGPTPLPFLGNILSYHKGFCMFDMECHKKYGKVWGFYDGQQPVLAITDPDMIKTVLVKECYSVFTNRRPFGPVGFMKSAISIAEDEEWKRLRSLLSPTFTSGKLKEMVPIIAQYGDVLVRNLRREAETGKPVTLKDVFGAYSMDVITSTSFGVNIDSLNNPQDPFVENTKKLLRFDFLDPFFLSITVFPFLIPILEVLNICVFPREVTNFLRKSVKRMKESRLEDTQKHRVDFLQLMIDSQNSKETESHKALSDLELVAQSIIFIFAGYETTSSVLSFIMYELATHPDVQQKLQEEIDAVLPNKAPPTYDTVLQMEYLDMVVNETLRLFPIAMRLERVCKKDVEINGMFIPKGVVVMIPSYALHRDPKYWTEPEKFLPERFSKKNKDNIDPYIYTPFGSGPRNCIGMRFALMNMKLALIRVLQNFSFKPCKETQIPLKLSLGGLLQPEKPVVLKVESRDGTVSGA

Test [11] can be described thus: Counterscreen qHTS for small molecule stabilizers of the endoplasmic reticulum resident proteome: GLuc-NoTag assay (AID 1508627; active = well fitted curve in the direction sought with a large enough effect; an effect the other way counts as inactive or inconclusive;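 also: 0% = thapsigargin alone and -100% = DMSO vehicle control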). To be noted: Gaussia luciferase NoTag secretion counterscreen, luminescence, thapsigargin 100 nM for final 4 h; series mostly up to 76.4 µM. The method, boiled down: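 Counterscreen line: SH-SY5Y-GLuc-NoTag. Seed, 5 h; compound, 19 h; thapsigargin 100 nM, 4 h; 37C/5% CO2. Readout: secreted GLuc luminescence, coelenterazine 0.07x final, no lysis.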
Background: The purpose of a counterscreen is to sort out artefacts and off-target activity.

Test [12] is described as follows: Confirmatory qHTS for small molecule stabilizers of the endoplasmic reticulum resident proteome: Secreted ER Calcium Modulated Protein (SERCaMP) assay (AID 1508628; active = well fitted curve in the direction sought with a large enough effect; an effect the other way counts as inactive or inconclusive; also: nearly all actives have a fitted effect of over 40% in size; also: potency is read from the fitted curve at half-maximal effect). To be noted: SERCaMP secreted luciferase ER calcium/proteostasis reporter; series mostly up to 76.3 µM. Summed up:
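Reporter secretion upon ER calcium depletion (100 nM thapsigargin, 4 h, 37C) is measured as medium luminescence with coelenterazine, after 16 h compound pretreatment of SH-SY5Y-GLuc-SERCaMP cells; primary at three concentrations up to 38.3 uM, follow-up at 11 (up to 76.6 uM).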

Test [13] in a line: Cell Viability qHTS for small molecule stabilizers of the endoplasmic reticulum resident proteome (AID 1508629; active = well fitted curve in the direction sought with a large enough effect; an effect the other way counts as inactive or inconclusive). Particulars: cell viability counter-screen, 100 nM thapsigargin for final 4 h.
Test [14] has as its target Cytochrome P450 2D6 (Homo sapiens) (UniProt P10635). The test is described as follows: qHTS Assay for Inhibitors and Substrates of Cytochrome P450 2D6 (AID 891; active = well fitted curve in the direction sought with a large enough effect; an effect the other way counts as inactive or inconclusive; also: potency is read from the fitted curve at half-maximal effect; nearly all actives have a fitted effect of over 60% in size). To be noted: recombinant CYP2D6, luciferin-ME EGE luminescence; series mostly up to 57.1 µM. The method, boiled down:
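Luminescent read-out of luciferin formed by 5 nM human CYP2D6 demethylating 30 uM Luciferin-ME EGE (Km level) over 60 min at room temperature after NADPH regeneration addition. Data normalized to full inhibition by 1.43 uM quinidine.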

Test [15] is described as follows: qHTS Assay for Lipid Storage Modulators (AID 1519; calls by dose curve). Particulars: Drosophila S3 cells, BODIPY lipid droplet/cell ratio, laser cytometry, cells loaded with oleic acid. Summed up: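 Cells seeded at 5,000 per well were treated with compounds over a concentration series and loaded with oleic acid (400 uM, as added). Lipid droplet fluorescence (488 nm excitation, 500-530 nm channel) was read by laser-scanning cytometry and normalized to 20 uM Triacsin C.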

3',5'-cyclic-AMP phosphodiesterase 4B (Homo sapiens), sequence (Q07343 whole entry, looked up): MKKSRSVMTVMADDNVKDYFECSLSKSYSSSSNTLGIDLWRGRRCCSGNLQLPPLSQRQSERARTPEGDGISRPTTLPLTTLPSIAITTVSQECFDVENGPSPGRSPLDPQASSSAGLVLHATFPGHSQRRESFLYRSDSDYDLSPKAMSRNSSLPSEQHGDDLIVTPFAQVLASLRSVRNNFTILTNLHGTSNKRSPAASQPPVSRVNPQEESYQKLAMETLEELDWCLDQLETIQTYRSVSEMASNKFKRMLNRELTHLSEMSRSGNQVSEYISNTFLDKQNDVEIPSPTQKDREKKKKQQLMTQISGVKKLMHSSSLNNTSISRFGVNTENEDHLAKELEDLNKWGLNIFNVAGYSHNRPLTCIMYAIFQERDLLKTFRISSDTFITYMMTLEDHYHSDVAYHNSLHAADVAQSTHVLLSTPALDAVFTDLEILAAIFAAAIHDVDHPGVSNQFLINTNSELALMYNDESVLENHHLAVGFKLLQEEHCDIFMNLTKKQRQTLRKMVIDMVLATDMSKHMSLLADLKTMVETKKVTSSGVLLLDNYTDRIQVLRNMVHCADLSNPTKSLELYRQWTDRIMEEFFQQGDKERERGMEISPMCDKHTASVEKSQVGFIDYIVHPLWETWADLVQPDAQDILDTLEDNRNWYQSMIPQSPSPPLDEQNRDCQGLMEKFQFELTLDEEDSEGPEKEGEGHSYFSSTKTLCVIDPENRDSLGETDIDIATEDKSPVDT
Cytochrome P450 2D6 (Homo sapiens), sequence (P10635 whole entry, looked up): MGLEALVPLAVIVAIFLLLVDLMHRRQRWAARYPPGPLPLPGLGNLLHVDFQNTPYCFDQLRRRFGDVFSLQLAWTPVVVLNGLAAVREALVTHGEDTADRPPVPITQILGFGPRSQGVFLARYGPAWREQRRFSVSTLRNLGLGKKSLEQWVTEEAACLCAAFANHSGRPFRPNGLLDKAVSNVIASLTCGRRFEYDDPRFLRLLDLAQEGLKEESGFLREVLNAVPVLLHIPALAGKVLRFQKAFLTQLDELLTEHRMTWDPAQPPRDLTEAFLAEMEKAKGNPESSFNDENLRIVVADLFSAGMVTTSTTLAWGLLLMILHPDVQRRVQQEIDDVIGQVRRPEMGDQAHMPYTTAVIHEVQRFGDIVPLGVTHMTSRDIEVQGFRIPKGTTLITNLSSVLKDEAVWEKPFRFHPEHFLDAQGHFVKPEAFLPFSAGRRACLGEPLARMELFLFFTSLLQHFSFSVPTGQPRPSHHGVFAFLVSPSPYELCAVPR

Turning to `COc1ncc2nc(CCc3ccccc3)c(=O)n(C3CC3)c2n1`, the Potency in test [1] was > 11.4 µM (inactive); in test [3] it was 3.16 µM (active); in [6], > 9.22 µM (inactive); in test [7], > 46 µM (inactive). Besides, the activity change, negative = inhibition is -0.42% (inactive) in [2] and 0.053% (inactive) in test [4]. The activity, negative = inhibition in [5] was -2.79% (inactive). Moreover, the result in [8] was inactive. The Potency result in [9], in test [10] and in [11] was “inactive” each time.

Consider `CCC(C)C(N)C(=O)NC(CC(N)=O)C(=O)NC(CC(C)C)C(=O)NC(CCCCN)C(=O)NC(C)C(=O)NC(CC(C)C)C(=O)NC(C)C(=O)NC(C)C(=O)NC(CC(C)C)C(=O)NC(C)C(=O)NC(CCCCN)C(=O)NC(CCCCN)C(=O)NC(C(=O)NC(CC(C)C)C(N)=O)C(C)CC` (stereo not drawn), for which the Potency result in test [12] is “inactive”. Besides, the max response in test [13] is 16.1% (inactive).

Consider `CCNc1ncc2nc(CCc3ccccc3)c(=O)n(CCOC)c2n1`, for which the activity change, negative = inhibition is 0.721% (inactive) in test [2] and 2.18% (inactive) in test [4]. Besides, the Potency is 2 µM (active) in test [3]; > 9.22 µM (inactive) in test [6]; > 46 µM (inactive) in test [7]; 0.398 µM (active) in test [14]; 35.5 µM (active) in [12]. In [5], the activity, negative = inhibition is -8.07% (inactive). The result in [8] was inactive. Also, the Potency entry in [10] was “inactive”. Further, the max response in test [13] was 18.6% (inactive).

Turning to `CN(C)c1ncc2nc(CCc3ccccc3)c(=O)n(C[C@H]3CCCO3)c2n1`, the Potency was > 11.4 µM (inactive) in [1], > 9.22 µM (inactive) in [6], > 46 µM (inactive) in [7] and 39.8 µM (active) in test [12]. For the same compound, the figures for the activity change, negative = inhibition in test [2] and in test [4] were -3.01% (inactive) and -1.26% (inactive), respectively. Besides, the activity, negative = inhibition in [5] is 1.42% (inactive). Moreover, in [8], the call was inactive. For the same compound, the max response in [13] is 23.4% (inactive).

Take `Cc1nc2cnc(N3CCN(C)CC3)nc2n(Cc2cccs2)c1=O`: the Potency was > 11.4 µM (inactive) in test [1]; 12.6 µM (active) in test [3]; > 9.22 µM (inactive) in test [6]; > 46 µM (inactive) in [7]; 39.8 µM (active) in [12]. Also, the activity change, negative = inhibition in test [2] is 6.23% (inactive); in [4], -2.27% (inactive); in test [15] (at 57.5 µM (top of the series)), 5.56% (inactive). Moreover, the activity, negative = inhibition in [5] is -2.61% (inactive). Also, in test [8], the compound was classed as inactive. Also, the Potency result in test [9] and in [10] was “inactive” throughout. Besides, the max response in [15] (measured here: cell count channel max response) is 14%; in test [15] (measured here: lipid channel max response), 22.2%; in [13] it was -5.25% (inactive).
